# Source: the supplement of paper PMC11624193, “Coupling cellular drug-target engagement to downstream pharmacology with CeTEAM” (Nature Communications, 2024)
# Where a name gives a salt, the structure may show the parent alone.
# Molecular target: PARP1 L713F-nLuc biosensor (HCT116) (UniProt P09874)
# Test: PARP1 L713F-nLuc/akaLuc ratio relative to DMSO control (biosensor stabilization) (fold change); higher = more PARP1 biosensor stabilization (target engagement / stabilizer), active = hit call of the paper
# Settings: stock concentration (mM; final µM = stock mM x 1): 10; 24 h;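 active = log2 fold change beyond 2 SD from the library mean after excluding viability outliers; inactive = within 2 SD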
# Sequence of PARP1 L713F-nLuc biosensor (HCT116) (P09874 whole entry L713F, looked up): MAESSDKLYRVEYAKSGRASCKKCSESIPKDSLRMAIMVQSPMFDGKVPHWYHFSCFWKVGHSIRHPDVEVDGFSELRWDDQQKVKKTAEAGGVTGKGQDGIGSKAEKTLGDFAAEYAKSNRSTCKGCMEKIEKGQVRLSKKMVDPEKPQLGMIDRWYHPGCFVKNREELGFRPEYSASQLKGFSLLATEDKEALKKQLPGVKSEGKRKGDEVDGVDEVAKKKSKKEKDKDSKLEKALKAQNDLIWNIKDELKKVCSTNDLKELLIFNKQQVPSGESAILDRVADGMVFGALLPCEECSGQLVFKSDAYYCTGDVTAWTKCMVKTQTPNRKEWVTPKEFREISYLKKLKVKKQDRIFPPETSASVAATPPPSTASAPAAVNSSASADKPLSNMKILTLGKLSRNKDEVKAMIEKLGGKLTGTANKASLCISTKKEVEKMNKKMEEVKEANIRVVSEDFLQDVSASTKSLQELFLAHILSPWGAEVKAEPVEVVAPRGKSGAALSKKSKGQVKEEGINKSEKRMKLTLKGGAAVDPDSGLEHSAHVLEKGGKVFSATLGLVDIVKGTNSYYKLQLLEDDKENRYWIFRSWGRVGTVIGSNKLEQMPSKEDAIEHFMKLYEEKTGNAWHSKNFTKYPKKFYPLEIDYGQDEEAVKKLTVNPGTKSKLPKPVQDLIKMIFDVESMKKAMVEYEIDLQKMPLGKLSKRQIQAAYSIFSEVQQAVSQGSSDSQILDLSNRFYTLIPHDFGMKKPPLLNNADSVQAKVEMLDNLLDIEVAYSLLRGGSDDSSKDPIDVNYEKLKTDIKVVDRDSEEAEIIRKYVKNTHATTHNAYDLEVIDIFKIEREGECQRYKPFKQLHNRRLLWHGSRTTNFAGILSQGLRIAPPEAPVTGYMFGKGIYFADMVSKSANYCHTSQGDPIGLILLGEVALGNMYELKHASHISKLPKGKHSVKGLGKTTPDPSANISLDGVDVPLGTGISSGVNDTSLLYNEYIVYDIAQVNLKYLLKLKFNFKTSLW
row,Structure (SMILES),PARP1 L713F-nLuc/akaLuc ratio
1,CCc1cc2c(cc1N1CCC(N3CCOCC3)CC1)C(C)(C)c1[nH]c3cc(C#N)ccc3c1C2=O,2.06 (inactive)
2,Cn1ncc(NC(=O)c2nc(-c3c(F)cccc3F)sc2N)c1N1CC[C@@H](N)[C@H](F)CC1,0.793 (inactive)
3,NC(=O)c1ncn(C2OC(CO)C(O)C2O)c1N (stereo not drawn) [AICAR (phosphate)],1.04 (inactive)
4,CCN(CCCOc1ccc2c(Nc3cc(CC(=O)Nc4cccc(F)c4)[nH]n3)ncnc2c1)CCOP(=O)(O)O [Barasertib],1.15 (inactive)
5,COc1cc(N2CCN(C)CC2)ccc1Nc1nccc(-c2cn(C)c3cnccc23)n1,0.923 (inactive)
6,Cc1nc(N)sc1-c1ccnc(Nc2ccc(N3CCOCC3)cc2)n1,0.726 (inactive)
7,COc1cc2nc(N3CCCN(C)CC3)nc(NC3CCN(Cc4ccccc4)CC3)c2cc1OC,0.488 (inactive)
8,O=C(Nc1ccccc1-c1cn2c(CN3CCNCC3)csc2n1)c1cnc2ccccc2n1 [SRT 1720 (Hydrochloride)],1.16 (inactive)
